Measured values as given in the supplement of paper PMC10981050.
Where “and” joins values, the source holds several entries; their conditions need not be identical. Identical values can stand only once. Counter-ions that a name gives are not always drawn.

Assays:
Assay in all cases: cell viability relative to vehicle control; higher = less cytotoxic
Details in all cases: 10 µM
[1] = test system: K562
Outline: (§1)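 CRISPR-edited SRSF2 P95 mutant and isogenic wild-type clones of four leukaemia lines were screened against Selleck bioactive, kinase and epigenetic probe libraries, with identity-inconsistent compounds removed. Compounds were acoustically dispensed into 384-well plates at a single 10 µM dose, with 2000 cells in 50 µL medium per well. After 48 h, supernatant was removed and CellTiter-Glo luminescence was read. Viability was expressed as percent of the on-plate DMSO vehicle control, analysed in Genedata Screener.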

[2] = test system: MARIMO
Outline: as §1

[3] = test system: MOLM14
Outline: as §1

[4] = test system: OCI-AML2
Outline: as §1

| Compound | cell viability ([1]; SRSF2 genotype: SRSF2 P95H/wt) | cell viability ([1]; SRSF2 genotype: SRSF2 wt/wt) | cell viability ([2]; SRSF2 genotype: SRSF2 P95H/wt) | cell viability ([2]; SRSF2 genotype: SRSF2 wt/wt) | cell viability ([3]; SRSF2 genotype: SRSF2 P95H/wt) | cell viability ([3]; SRSF2 genotype: SRSF2 wt/wt) | cell viability ([4]; SRSF2 genotype: P95H/wt) | cell viability ([4]; SRSF2 genotype: wt/wt) |
| --- | --- | --- | --- | --- | --- | --- | --- | --- |
| CCC(C)C1OC2(CCC1C)CC1CC(CC=C(C)C(OC3CC(OC)C(OC4CC(OC)C(O)C(C)O4)C(C)O3)C(C)C=CC=C3COC4C(O)C(C)=CC(C(=O)O1)C34O)O2 (stereo not drawn) [Ivermectin] | 24.6% and 35% | 26.9% | 25.9% | 22.9% | 21.3% | 18.4% | 4.65% | 7.41% |
| CN1CCN(Cc2ccc(NC(=O)Cc3ccc(Oc4cc(NC(=O)C5CC5)ncn4)cc3)cc2C(F)(F)F)CC1 | 30.9% and 36.5% | 23.8% | 4.48% | 2.16% | 1.39% | 0.45% | 1% | 5.81% |
| Cc1ccc(-n2nc(C(C)(C)C)cc2NC(=O)Nc2ccc(OCCN3CCOCC3)c3ccccc23)cc1 [BIRB 796 (Doramapimod)] | 80.2% and 83.8% | 92.3% | 81.8% | 104% | 81.4% | 88.1% | 93.7% | 101% |
| CCN(CCCc1ccccc1)CCCc1ccccc1 [Alverine Citrate] | 75.1% and 81.5% | 80.6% | 69.5% | 83.8% | 80.3% | 87.4% | 87.6% | 86.5% |
| C[C@]1(COc2ccc(N3CCC(Oc4ccc(OC(F)(F)F)cc4)CC3)cc2)Cn2cc([N+](=O)[O-])nc2O1 [Delamanid] | 97.1% and 93.5% | 93.5% | 94.6% | 100% | 94.9% | 101% | 83.8% | 88.6% |
| COc1cc2c(c(OC)c1OC)-c1c(cc3c(c1OC)OCO3)CC(C)C(C)C2 (stereo not drawn) [Schisandrin B] | 76.4% and 76% | 74.8% | 71.8% | 86% | 73% | 76.2% | 90.8% | 84.9% |
| CCn1nc(C2CCN(C(=O)CCO)CC2)nc1-c1cnc(N)c(-c2nnc(C(C)(C)C)o2)n1 | 97.5% and 109% | 104% | 57.5% | 50.7% | 38.2% | 50.8% | 21.3% | 34.6% |
| O=C(COc1ccc(C(=O)c2ccccc2)cc1)NC1CCN(Cc2ccccc2)CC1 [Adiporon] | 72.4% and 78.1% | 73.9% | 57.4% | 53.5% | 65.2% | 77.2% | 40.5% | 47.3% |
| C=C1/C(=C\C=C2/CCC[C@]3(C)[C@@H]([C@H](C)/C=C/[C@@H](O)C4CC4)CC[C@@H]23)C[C@@H](O)C[C@@H]1O [Calcipotriene] | 75.3% and 84.2% | 79.8% | 65% | 65.3% | 66.8% | 63.6% | 79.2% | 96.1% |
| O=C1CCCC(=O)C1C(=O)c1ccc(C(F)(F)F)cc1[N+](=O)[O-] [Nitisinone] | 105% | 108% | 103% | 109% | 104% | 108% | 110% | 111% |
| COC[C@H](NC(=O)c1cnc(C)s1)C(=O)N[C@@H](COC)C(=O)N[C@@H](Cc1ccccc1)C(=O)[C@@]1(C)CO1 [Oprozomib (ONX 0912)] | 0.73% and 1.14% | 1.05% | 0.37% | 0.74% | 0.16% | 0.2% | 0.2% | 0.17% |
| COc1cccc2c1C(=O)c1c(O)c3c(c(O)c1C2=O)C[C@@](O)(C(=O)CO)C[C@@H]3O[C@H]1C[C@H](N)[C@@H](O)[C@H](C)O1 [Epirubicin Hydrochloride] | 4.6% and 11.6% | 7.29% | 4.26% | 2.14% | 1.38% | 0.76% | 1.59% | 11.3% |
| CCOC(=O)CCC(=O)O[C@H]1[C@H](O[C@@H]2[C@@H](C)[C@H](O[C@H]3C[C@@](C)(OC)[C@@H](O)[C@H](C)O3)[C@@H](C)C(=O)O[C@H](CC)[C@@](C)(O)[C@H](O)[C@@H](C)C(=O)[C@H](C)C[C@@]2(C)O)O[C@H](C)C[C@@H]1N(C)C [Erythromycin Ethylsuccinate] | 95.1% and 103% | 108% | 102% | 101% | 106% | 102% | 117% | 98.3% |
| CN(C(Cc1ccc(OS(=O)(=O)c2cccc3cnccc23)cc1)C(=O)N1CCN(c2ccccc2)CC1)S(=O)(=O)c1cccc2cnccc12 (stereo not drawn) | 80.8% and 87.8% | 83.5% | 74.4% | 72.7% | 79.8% | 74.6% | 75.7% | 76.4% |
| CC(=O)Nc1ccc(C(=O)Nc2ccccc2N)cc1 [CI994 (Tacedinaline)] | 59.2% and 64.7% | 66% | 37.9% | 41.3% | 31.6% | 25.8% | 24.3% | 30% |
| CC(C)=CCC/C(C)=C/CC/C(C)=C/CCC(=O)OC/C=C(\C)CCC=C(C)C [Gefarnate] | 106% and 102% | 96.4% | 99.7% | 110% | 96.4% | 102% | 89.7% | 93.5% |
| C[C@H]1O[C@@H](n2cc(F)c(=O)[nH]c2=O)[C@H](O)[C@@H]1O [Doxifluridine] | 102% and 95% | 92.1% | 100% | 104% | 96.5% | 105% | 97.3% | 99.7% |
| C#C[C@]1(O)CC[C@H]2[C@@H]3CCC4=CCCC[C@@H]4[C@H]3C(=C)C[C@@]21CC [Desogestrel] | 77.9% and 78.3% | 78.7% | 75.4% | 81.7% | 71.4% | 79.9% | 61% | 63% |
| CC(C)(C)c1cc(/C=C(\C#N)C(N)=S)cc(C(C)(C)C)c1O [Tyrphostin AG 879 (AG 879)] | 22.1% and 17.9% | 25.2% | 73.5% | 68.3% | 20.1% | 14.8% | 7.33% | 15.8% |
| N[C@@H](CC(=O)N1CCn2c(nnc2C(F)(F)F)C1)Cc1cc(F)c(F)cc1F [Sitagliptin phosphate monohydrate] | 97.7% and 96.1% | 102% | 98.1% | 110% | 102% | 103% | 109% | 117% |
| CCc1cccc2c3c([nH]c12)C(CC)(CC(=O)O)OCC3 (stereo not drawn) [Etodolac (Lodine)] | 99.4% and 101% | 92.6% | 89.7% | 96.5% | 93% | 97.8% | 86.8% | 93.7% |

| Compound | cell viability ([1]; SRSF2 genotype: SRSF2 P95H/wt) | cell viability ([1]; SRSF2 genotype: SRSF2 wt/wt) | cell viability ([2]; SRSF2 genotype: SRSF2 P95H/wt) | cell viability ([2]; SRSF2 genotype: SRSF2 wt/wt) | cell viability ([3]; SRSF2 genotype: SRSF2 P95H/wt) | cell viability ([3]; SRSF2 genotype: SRSF2 wt/wt) | cell viability ([4]; SRSF2 genotype: P95H/wt) | cell viability ([4]; SRSF2 genotype: wt/wt) |
| --- | --- | --- | --- | --- | --- | --- | --- | --- |
| COCCOC(=O)C1=C(C)NC(C)=C(C(=O)OC(C)C)C1c1cccc([N+](=O)[O-])c1 (stereo not drawn) [Nimodipine (Nimotop)] | 88.8% and 92.4% | 99.3% | 85.2% | 92.7% | 87.6% | 99.4% | 83.7% | 88.4% |
| CC(C)(OCc1nn(Cc2ccccc2)c2ccccc12)C(=O)O [Bindarit] | 102% and 106% | 112% | 108% | 103% | 101% | 106% | 118% | 107% |
| COc1ccc(CCNCc2ccc(OCc3ccc(Cl)nc3)c(OC)c2)cc1OC | 85.6% and 95.4% | 89.8% | 87.4% | 95.2% | 91.9% | 99.9% | 91.4% | 83.5% |
| O=C(O)c1cc(C(=O)O)c2c(n1)C(=O)C(=O)c1cc(C(=O)O)[nH]c1-2 [Pyrroloquinoline Quinone Disodium Salt] | 101% and 95.6% | 98.9% | 94.1% | 106% | 88.8% | 107% | 106% | 99.4% |
| C=CCc1ccc(O)c(-c2ccc(O)c(CC=C)c2)c1 [Honokiol] | 84.9% and 87.5% | 83.8% | 84.5% | 92.7% | 85.5% | 98.9% | 66.7% | 72.3% |
| CC[C@@H]1C(=O)N(C)c2cnc(Nc3ccc(C(=O)NC4CCN(C)CC4)cc3OC)nc2N1C1CCCC1 | 1.43% and 2.65% | 1.81% | 6.52% | 5.37% | 0.17% | 0.13% | 0.53% | 2.92% |
| Cc1cc(OCc2nnc(SC3CCCC3)n2-c2cccnc2)ccc1-c1ccc(S(C)(=O)=O)cc1 | 0.65% and 0.74% | 1.74% | 0.85% | 1.72% | 0.25% | 0.26% | 0.24% | 0.79% |
| Cc1nn(C)c2nc(NNC(=O)Nc3cc(Cl)nc(Cl)c3)cc(C(C)C)c12 | 70.7% and 79.6% | 70% | 82.1% | 61.8% | 83% | 83.8% | 50.5% | 55.4% |
| CNC[C@H](O)[C@@H](O)[C@H](O)[C@H](O)CO [Meglumine] | 108% and 107% | 107% | 108% | 106% | 101% | 107% | 112% | 109% |
| Cc1ccc2c(c1)c1c(n2CCc2ccc(C)nc2)CCN(C)C1 [Latrepirdine 2HCl] | 88.7% and 89.9% | 80.2% | 73.8% | 82% | 74.4% | 84.6% | 73.7% | 76% |
| C#C[C@]1(O)CC[C@H]2[C@@H]3CCC4=CC(=O)CC[C@@H]4[C@H]3CC[C@@]21CC [Levonorgestrel (Levonelle)] | 104% and 102% | 101% | 95.7% | 109% | 104% | 103% | 105% | 108% |
| O=C(O)c1cc(C(F)(F)F)ccc1N1CC[C@H](OCc2ccccn2)C1 | 107% and 109% | 100% | 114% | 113% | 102% | 102% | 106% | 104% |
| CC1=C(C(=O)OC(C)C)C(c2cccc([N+](=O)[O-])c2)C(C(=O)OC2CN(C(c3ccccc3)c3ccccc3)C2)=C(N)N1 (stereo not drawn) [Azelnidipine] | 74.3% and 58.4% | 58.8% | 58.1% | 80.1% | 82.1% | 82.3% | 71.3% | 58% |
| COc1cc2c(cc1O)[C@@H](Cc1ccc(O)c(Oc3ccc(C[C@@H]4c5cc(OC)c(OC)cc5CCN4C)cc3)c1)N(C)CC2 [Daurisoline] | 30.5% and 37.4% | 15.9% | 3.28% | 9.42% | 1.06% | 0.83% | 1.65% | 1.01% |
| COc1cccc(C(N)=O)c1 [3-Methoxybenzamide] | 106% and 99.6% | 111% | 104% | 102% | 103% | 107% | 101% | 115% |
| CN(Cc1cnc2nc(N)nc(N)c2n1)c1ccc(C(=O)N[C@@H](CCC(=O)O)C(=O)O)cc1 [Abitrexate (Methotrexate)] | 99.8% and 103% | 45.1% | 93% | 93.5% | 103% | 74% | 99.2% | 96.9% |
| OCc1c[nH]c2ccccc12 [Indole-3-carbinol] | 102% and 107% | 99.8% | 105% | 113% | 95.1% | 104% | 105% | 106% |
| N[C@@H](Cc1c[nH]c2ccc(O)cc12)C(=O)O [5-hydroxytryptophan (5-HTP)] | 106% and 102% | 94.2% | 99.8% | 103% | 93.3% | 99.1% | 94.5% | 104% |
| CCCSc1ccc2[nH]c(NC(=O)OC)nc2c1 [Albendazole (Albenza)] | 19.1% and 33.6% | 30.6% | 9.83% | 11.3% | 6.95% | 2.47% | 5.18% | 12.9% |
| Cc1cccc(C)c1NC(=O)c1cc(S(N)(=O)=O)c(Cl)cc1O [Xipamide] | 101% and 94.8% | 104% | 103% | 113% | 101% | 107% | 97.5% | 106% |
